# From PubChem
# RORgamma inh = ROR gamma (mouse) transcription inhibition | P51450 | Drosophila S2 Gal4-RORgamma UAS-luciferase reporter, 20 h | Potency, µM (top dose mostly 53.6 µM), inactives show at the highest dose activity change, negative = inhibition, hits mostly inhibitors | hit rate 5.4% among 310,000 | AID 2551; note: nearly all actives have a fitted effect of over 60% in size
#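 A Gal4/UAS one-hybrid system in insect cells: metallothionein-promoter Gal4–ROR gamma fusion plus Photinus luciferase reporter. Copper sulfate 700 uM final, 20 hr ambient incubation, luminescent detection after 10 min with reagent.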
# TDP1 cell CPT = growth inhibition of DT40 Tdp1-/-;hTDP1 cells with camptothecin (screen for TDP1 inhibitors) | hit rate 12% among 420,000 | AID 686979 | chicken DT40 Tdp1-/-;hTDP1 cells + 20 nM CPT, ATP luminescence, 48 h | Potency, µM (doses to about 46.2 µM), inactives show at the highest dose activity change, negative = growth inhibition, actives largely listed as inhibitors; note: nearly all actives have a fitted effect of over 55% in size
#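 Cell growth measured by CellTiter-Glo luminescence after a minimum 48 h, 37 C compound exposure with 20 nM CPT in Tdp1-knockout DT40 cells stably expressing hTDP1, seeded 400/well; qHTS titration format.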
# DT40 TDP1 no CPT = qHTS for Inhibitors of human tyrosyl-DNA phosphodiesterase 1 (TDP1): qHTS in cells in absence of CPT; DT40 Tdp1-/- hTDP1 cells, no CPT, ATP luminescence, 48 h; Potency, µM (highest dose often 46.2 µM), inactives show top-dose activity change, negative = growth inhibition, hits mostly inhibitors; hit rate 15% among 420,000; AID 686978, 2013; note: nearly all actives have a fitted effect of over 55% in size
#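 Stably hTDP1-transfected Tdp1-null chicken DT40 cells were treated with library compounds minus camptothecin and grown for at least 48 hr at 37 °C, after which cellular ATP was quantified by luminescence.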
# TDP1 inh = blocks human tyrosyl-DNA phosphodiesterase 1. hit rate 0.28% among 350,000. recombinant TDP1, AlphaScreen DNA substrate cleavage. Potency, µM (top dose mostly 130 µM), inactives show at the top dose activity change, negative = inhibition, most hits filed as inhibitors. AID 485290. Q9NUW8; note: nearly all actives have a fitted effect of over 40% in size
# Target sequence (Q9NUW8 whole entry, looked up): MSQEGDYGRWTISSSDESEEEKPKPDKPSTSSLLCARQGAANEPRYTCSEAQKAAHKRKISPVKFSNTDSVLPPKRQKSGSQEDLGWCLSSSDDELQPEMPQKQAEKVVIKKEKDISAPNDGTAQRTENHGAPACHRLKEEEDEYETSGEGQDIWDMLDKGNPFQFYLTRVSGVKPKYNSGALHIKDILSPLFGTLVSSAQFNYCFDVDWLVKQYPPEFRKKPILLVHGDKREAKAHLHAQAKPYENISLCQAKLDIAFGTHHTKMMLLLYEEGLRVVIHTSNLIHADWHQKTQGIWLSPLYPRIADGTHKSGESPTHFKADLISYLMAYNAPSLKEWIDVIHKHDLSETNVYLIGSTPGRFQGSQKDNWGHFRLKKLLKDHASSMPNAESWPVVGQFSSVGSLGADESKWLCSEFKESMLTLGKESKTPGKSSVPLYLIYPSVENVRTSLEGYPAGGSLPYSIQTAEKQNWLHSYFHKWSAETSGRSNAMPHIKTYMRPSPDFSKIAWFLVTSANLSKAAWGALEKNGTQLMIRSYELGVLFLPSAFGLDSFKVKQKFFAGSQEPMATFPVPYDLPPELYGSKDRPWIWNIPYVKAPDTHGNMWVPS
#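 Signal: AlphaScreen proximity between streptavidin donor and anti-FITC acceptor beads on intact substrate. Reaction: Tdp1 1 nM, substrate 15 nM final, 5 min RT after 15 min compound preincubation.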
# Gal4-VP16 FLuc = Gal4-VP16 reporter inhibition counter-screen; Drosophila S2 Gal4-VP16 UAS-luciferase, luminescence, 20 h; Potency, µM (titrated, usually from 53.6 µM), for the others: top-dose activity, negative = inhibition, most hits filed as inhibitors; hit rate 3.5% among 310,000; AID 2546;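 note: Gal4-VP16 expression switched on by copper sulfate through the metallothionein promoter; nearly all actives have a fitted effect of over 50% in size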
# * hit, by the source's call; u = inconclusive; x = not tested or not shown; [ ] = remark or other dose. A selection: hits, their analogues and other compounds. The true share with any hit is near 19%. Calls come from the whole dose curve; as a rule, active = well fitted curve in the direction sought with a large enough effect; inconclusive = small, poorly fitted or top-dose-only effect, or another doubt; inactive = no such curve, though single readings can be large; an effect the other way counts as inactive or inconclusive. % is set by controls: 0 for no effect and ±100 for the full control effect; potency is the fitted concentration of half-maximal effect.
SMILES,RORgamma inh,TDP1 cell CPT,DT40 TDP1 no CPT,TDP1 inh,Gal4-VP16 FLuc
O=C1c2ccccc2C(=O)N1c1cc([N+](=O)[O-])ccn1,u,-9%,-20%,x,-2%
O=C(NCc1ccccc1)C(c1ccc(F)cc1)N(Cc1ccc2c(c1)OCO2)C(=O)Cn1nnc(-c2cccs2)n1 (stereo not given),21%,-18%,u,4%,-1%
Cc1ccc(C(=O)Nc2cccc(C(F)(F)F)c2)cc1Nc1cncnc1,u,u,15µM*,x,3%
CCCS(=O)(=O)c1nc(S(=O)(=O)c2ccc(C)cc2)c(N(CC)CC)s1,x,-19%,u,3%,x
CC(=O)Nc1cccc(-c2csc(C(C)(O)c3ccccc3)n2)c1 (stereo not given),x,u,-28%,x,x
COc1ccc(OC)c(CCNC(=O)c2cccc(NC3=NC4CS(=O)(=O)CC4S3)c2)c1 (stereo not given),-16%,-1%,6%,x,-6%
COc1ccccc1-c1ccc(/C=C2/C=C(C)OC2=O)o1,19%,13µM*,10µM*,5%,u
CCCOc1ccc(-c2nnc(-c3ccco3)o2)cc1,4.5µM*,-12%,-26%,4%,u
Cc1cccc(NC(=S)NC(=O)CC2CC(C)(C)OC2=O)c1 (stereo not given),11µM*,-8%,-19%,-7%,-18%
COC(=O)CCN1CCC(c2cc(-c3cccc(C(F)(F)F)c3)n[nH]2)CC1,-1%,-7%,-23%,x,-3%
Cc1ccccc1OCC(=O)NCC(C)(C)N1CCOCC1,x,1%,-13%,-18%,x
CC(=O)NCCNc1ncnc2ccc(-c3ccccc3Cl)cc12,-4%,-9%,u,x,12%
O=C(O)c1cc(Cl)c2c(c1)OCO2,2%,-11%,-1%,x,-3%
Cc1ccc(-c2c(C(=O)N/N=C/c3c[nH]c4ccccc34)nnn2-c2nonc2N)cc1,u,u,16µM*,1%,u
CCn1c(SCC(=O)N2CCc3ccccc3C2)nc2c1c(=O)n(C)c(=O)n2C,-12%[10 µM],23µM*,-26%,3%,-5%
C(=C\c1nc2ccccc2s1)/c1ccc2c(c1)OCO2,x,u,11µM*,x,x
Cc1ccc(NC(=O)CN(C)Cc2c(O)ccc3ccccc23)cc1,-18%,-7%,u,11%,-20%
CCOc1cccc2sc(N(CCCN(C)C)C(=O)c3ccc(S(=O)(=O)N(C)c4ccccc4)cc3)nc12,u,u,u,8%,u
COc1ccc(-c2nc(N3CCCCCC3)sc2C(=O)c2ccccc2)cc1,-17%,u,23µM*,-6%,-2%
CCOC(=O)c1ccc(NC(=O)CCc2nc(-c3ccccc3Cl)no2)cc1,u,16µM*,15µM*,1%,-20%
CCn1c(C)nc2cc(S(=O)(=O)N3CCCC3)ccc21,u,-23%,u,2%,-17%
Cc1[nH]c2ccccc2c1C(=O)CSc1nc2ncc(Cl)cc2[nH]1,-18%,13µM*,u,5%,-20%
COc1ccc(OC)c(/C=N/NC(=O)C(O)c2ccccc2)c1 (stereo not given),-3%,-25%,-29%,1%,2%
Cc1cccc(CNC(=O)c2oc3c(c2C)-c2nn(Cc4cccc(Cl)c4)cc2CC3)c1,x,u,29µM*,3%,x
Cc1nn(Cc2ccc(C(=O)NN)o2)c(C)c1Cl,7%,-12%,-20%,6%,4%
SMILES,RORgamma inh,TDP1 cell CPT,DT40 TDP1 no CPT,TDP1 inh,Gal4-VP16 FLuc
CCOCCCNC(=S)N1CCCC(c2nc3ccc(C)cc3[nH]2)C1 (stereo not given),-15%,-27%,u,5%,23%
COC(=O)c1ccc(Cl)cc1NC(=O)N1CCC(CN2CCCC2)CC1,x,u,u,2%,x
CCOC(=O)c1[nH]c2ccccc2c1NC(=O)c1ccccc1OCC,x,0.65µM*,0.73µM*,6%,x
CCn1c(CN2CCCCC2)nc2cc(NC(=O)c3ccc([N+](=O)[O-])cc3)ccc21,x,9.2µM*,9.2µM*,5%,x
Cc1ccc(NC(=O)CN2CCCC2c2cccs2)cc1S(=O)(=O)N1CCCCC1 (stereo not given),x,18µM*,23µM*,-1%[56.1 µM],x
COCCNc1nc(SC)nc2sc3c(c12)CCN(C)C3,5%,-11%,-3%,x,-2%
C/C(=N\NC(=O)C1CCCC1)c1ccc(NC(=O)C(F)(F)F)cc1,x,-7%,-14%,x,x
Cc1ccccc1NP1(=O)OCCCN1Cc1ccccc1Cl (stereo not given),x,-29%,u,x,x
Cc1ccc(C)c2sc(NC(=O)c3ccc(S(=O)(=O)N4CCC(C)CC4)cc3)nc12,x,u,16µM*,5%,x
CCOc1ccc2nc3c(cc2c1)CN(CCOC)C(=NC)S3,-34%,4%,-6%,-5%,4%
CC(=O)COc1ccc2c3c(c(=O)oc2c1C)CCCCC3,u,15µM*,u,-5%,5%
O=C(CCCCn1c(=S)[nH]c2ccsc2c1=O)NCc1ccc2c(c1)OCO2,14µM*,u,18µM*,-8%,-21%
O=C(N/N=C/c1ccc(-c2cccc([N+](=O)[O-])c2)o1)c1cccs1,10µM*,22%,-25%,0%,u
COc1ccc2c(c1)OC(=O)CC2c1ccccc1OC (stereo not given),-29%,-23%,1%,-3%[56.1 µM],1%
CC(C)CN(CC(C)C)C(=S)NC1CCCCC1,2.8µM*,u,u,-3%,7.1µM*
COC(=O)C1Cc2c([nH]c3ccccc23)C2(CCN(Cc3ccccc3)CC2)N1 (stereo not given),-5%,u,21µM*,x,-3%
COC(=O)[C@@]12CCCCN1[C@H](c1ccc(-c3cc(C(C)=O)cs3)cc1)[C@H]1C(=O)N(C)C(=O)[C@H]12,x,5.2µM*,3.7µM*,-2%,x
Clc1ccc(SCCCCN2CCNCC2)cc1,12%,21µM*,18µM*,0%,-7%
COc1c(C(=O)Nc2ccc(Br)cn2)ccc2ccccc12,4%,-15%,-15%,x,10%
S=c1[nH]nc(-c2cccs2)n1Cc1ccccc1,2.8µM*,10%,-22%,8%,u
